# Results filed as inconclusive are left out. Active and inactive are the calls of the source. How the source made its calls: active means hit-call score of the fitted dose curve at least 0.9, where 1 is the maximum; inconclusive means response in the unintended direction; inactive means score below 0.9.
# Tests used:
# [1] = biological target: human Acetylcholinesterase (AChE), ACHE (gene 43) (UniProt P22303); experiment: NVS_ENZ_hAChE: NovaScreen (NVS) Enzymatic Assay for human Acetylcholinesterase (AChE) (AID 2283129)
# Outline: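 Cell-free colorimetric enzyme-activity assay; compounds read 0.33 hour after dosing, loss of signal vs DMSO baseline. Primary screen in duplicate at 25 uM single concentration, with active compounds retested in concentration series.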
# [2] = biological target: Protein deacetylase HDAC6 (Homo sapiens) (UniProt Q9UBN7); experiment: NVS_ENZ_hHDAC6: NovaScreen (NVS) Enzymatic Assay for human Histone Deacetylase 6 (HDAC6) (AID 2283164)
# Outline: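 Recombinant human HDAC6 with fluorescent substrate, 1 h; product separated from substrate by electrophoretic mobility shift. Primary screen in duplicate at 25 uM; actives retested singly in concentration-response up to 50 uM, fitted relative to DMSO.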
# [3] = biological target: human Raf-1 Proto-Oncogene, serine/threonine Kinase (RAF1), RAF1 (gene 5894) (UniProt P04049); experiment: NVS_ENZ_hRAF1: NovaScreen (NVS) Enzymatic Assay for human Raf-1 Proto-Oncogene, serine/threonine Kinase (RAF1) (AID 2283216)
# Outline: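 Cell-free recombinant kinase with specific fluorescent substrate, product separated by electrophoretic mobility shift; read 1 h after dosing. Primary screen at 25 uM in duplicate; hits then run in concentration-response up to 50 uM, fitted as loss of signal versus DMSO.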
# [4] = biological target: rat Acetylcholinesterase (AChE), Ache (gene 83817) (UniProt P37136); experiment: NVS_ENZ_rAChE: NovaScreen (NVS) Enzymatic Assay for rat Acetylcholinesterase (AChE) (AID 2283233)
# Outline: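 Rat brain membrane acetylcholinesterase activity measured colorimetrically 0.33 h after compound addition, loss of signal relative to DMSO. Primary screen in duplicate at 25 uM; actives re-run as concentration-response with 50 uM top concentration.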
# [5] = biological target: Bile acid receptor (Homo sapiens) (UniProt Q96RI1); experiment: NVS_NR_hFXR_Agonist: NovaScreen (NVS) Nuclear Receptor Binding Assay for human Farnesoid X Receptor Agonism (FXR) (AID 2283347)
# Outline: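 Cell-free TR-FRET binding assay with extracted human FXR protein, agonist format, read 1 h after dosing. Primary screen at 25 uM single concentration in duplicate, actives retested in concentration series; gain of signal versus DMSO.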
# [6] = biological target: human AMP-activated Protein Kinase, alpha 1 (AMPKa1), PRKAA1 (gene 5562) (UniProt Q13131); experiment: NVS_ENZ_hAMPKa1: NovaScreen (NVS) Enzymatic Assay for human AMP-activated Protein Kinase, alpha 1 (AMPKa1) (AID 2283130)
# Outline: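 Recombinant human AMPKα1 activity was measured cell-free by fluorescent substrate conversion with electrophoretic mobility-shift separation, 1 h after dosing. Duplicate single-point screening was at 25 uM; actives (≥30% inhibition) were retested in concentration-response up to 50 uM.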
# [7] = biological target: human Caspase 2 (CASP2), CASP2 (gene 835) (UniProt P42575); experiment: NVS_ENZ_hCASP2: NovaScreen (NVS) Enzymatic Assay for human Caspase 2 (CASP2) (AID 2283135)
# Outline: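 E. coli-expressed enzyme in a cell-free protease assay, fluorescence read 1 h after dosing. Compounds at 25 uM in duplicate, with concentration-response up to 50 uM for hits; loss of signal against DMSO baseline.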
# [8] = biological target: human Fibroblast Growth Factor Receptor 1 (FGFR1), FGFR1 (gene 2260) (UniProt P11362); experiment: NVS_ENZ_hFGFR1: NovaScreen (NVS) Enzymatic Assay for human Fibroblast Growth Factor Receptor 1 (FGFR1) (AID 2283159)
# Outline: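 Cell-free recombinant kinase with fluorescent substrate, product separated by electrophoretic mobility shift; read 1 hour after dosing, loss of signal relative to DMSO. Initial screen in duplicate at 25 uM, actives followed in concentration series.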
# [9] = biological target: human MET Proto-Oncogene, Receptor Tyrosine Kinase (MET), MET (gene 4233) (UniProt P08581); experiment: NVS_ENZ_hMet: NovaScreen (NVS) Enzymatic Assay for human MET Proto-Oncogene, Receptor Tyrosine Kinase (MET) (AID 2283180)
# Outline: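 Cell-free MET kinase assay using recombinant protein and fluorescent substrate, with mobility-shift separation; read 1 h after dosing. Primary duplicate at 25 uM; actives in singleton concentration-response to 50 uM maximum. Signal loss versus DMSO.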
# [10] = biological target: human Tyrosine Protein Kinase Receptor Tie-2 (Tie2), TEK (gene 7010) (UniProt Q02763); experiment: NVS_ENZ_hTie2: NovaScreen (NVS) Enzymatic Assay for human Tyrosine Protein Kinase Receptor Tie-2 (Tie2) (AID 2283225)
# Outline: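 Recombinant human Tie2 kinase activity was read cell-free by fluorescence with electrophoretic mobility shift, 1 hour after dosing. The screen used 25 uM in duplicate, then concentration-response up to 50 uM. Signal loss was scored against DMSO.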
# [11] = biological target: rat Oxytocin Receptor (OXT), Oxtr (gene 25342) (UniProt P70536); experiment: NVS_GPCR_rOXT: NovaScreen (NVS) G Protein-Coupled Receptor Assay for rat Oxytocin Receptor (OXT) (AID 2283330)
# Outline: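 Radioligand displacement on rat uterine membranes, 1 h incubation, filter-based scintillation counting. Chemicals were screened in duplicate at 25 uM, and those passing threshold were retested in concentration-response up to 50 uM. Loss of binding was fitted versus DMSO.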
# [12] = biological target: human Aurora Kinase A - serine/threonine-protein Kinase 6 (AurA), AURKA (gene 6790) (UniProt O14965); experiment: NVS_ENZ_hAurA: NovaScreen (NVS) Enzymatic Assay for human Aurora Kinase A - serine/threonine-protein Kinase 6 (AurA) (AID 2283142)
# Outline: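 Cell-free enzymatic assay with human Aurora A, 1 hour after dosing. Fluorescent substrate turnover detected after electrophoretic mobility shift separation of substrate and product. Screened at 25 uM, actives retested in concentration-response up to 50 uM.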
# [13] = biological target: rat Monoamine Oxidase, MAO-B, Peripheral (MAOBP), Maob (gene 25750) (UniProt P19643); experiment: NVS_ENZ_rMAOBP: NovaScreen (NVS) Enzymatic Assay for rat Monoamine Oxidase, MAO-B, Peripheral (MAOBP) (AID 2283242)
# [14] = system: rat Monoamine Oxidase, MAO-A, Central (MAOAC), gene 29253; experiment: NVS_ENZ_rMAOAC: NovaScreen (NVS) Enzymatic Assay for rat Monoamine Oxidase, MAO-A, Central (MAOAC) (AID 2283243);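 further: potency refers to inhibition seen as signal drop below DMSO baseline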
# Outline: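 Rat brain tissue extract used as enzyme source in a cell-free radiometric assay, read by scintillation counting 1.5 hours after dosing. Loss of signal relative to DMSO baseline scored; primary screen at 25 uM in duplicate, actives followed up in concentration series.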
# [15] = biological target: Norway rat Vesicular Monoamine Transporter (VMAT2), neurotransmitter transporter, Slc18a2 (gene 25549) (UniProt Q01827); experiment: NVS_TR_rVMAT2: NovaScreen (NVS) Transporter Assay for Norway rat Vesicular Monoamine Transporter (VMAT2), neurotransmitter transporter (AID 2283376);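 further: actives lower the bound radioligand signal below the DMSO level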
# Outline: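 Radioligand displacement binding on rat forebrain tissue preparation, filter-based scintillation read-out 1 hour after dosing. Primary screen in duplicate at 25 uM, then concentration series for actives; loss of signal versus DMSO.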
# [16] = biological target: human Ephrin type-A Receptor 2 (EphA2), EPHA2 (gene 1969) (UniProt P29317); experiment: NVS_ENZ_hEphA2: NovaScreen (NVS) Enzymatic Assay for human Ephrin type-A Receptor 2 (EphA2) (AID 2283155)
# Outline: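 Cell-free recombinant EphA2 kinase with specific substrate, 1 h, fluorescence with electrophoretic mobility-shift separation of substrate and product. Primary screen at 25 uM in duplicate; hits retested in singleton concentration-response up to 50 uM, referenced to DMSO.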
# [17] = biological target: human Phosphatase and Tensin Homolog (PTEN), PTEN (gene 5728) (UniProt P60484); experiment: NVS_ENZ_hPTEN: NovaScreen (NVS) Enzymatic Assay for human Phosphatase and Tensin Homolog (PTEN) (AID 2283203)
# Outline: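 Cell-free recombinant human PTEN with fluorescent substrate; product separated by electrophoretic mobility shift and read by fluorescence 1 h after dosing. Primary screen in duplicate at 25 uM, actives followed in concentration series versus DMSO.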
# human AMP-activated Protein Kinase, alpha 1 (AMPKa1), PRKAA1 (gene 5562), sequence (Q13131 whole entry, looked up): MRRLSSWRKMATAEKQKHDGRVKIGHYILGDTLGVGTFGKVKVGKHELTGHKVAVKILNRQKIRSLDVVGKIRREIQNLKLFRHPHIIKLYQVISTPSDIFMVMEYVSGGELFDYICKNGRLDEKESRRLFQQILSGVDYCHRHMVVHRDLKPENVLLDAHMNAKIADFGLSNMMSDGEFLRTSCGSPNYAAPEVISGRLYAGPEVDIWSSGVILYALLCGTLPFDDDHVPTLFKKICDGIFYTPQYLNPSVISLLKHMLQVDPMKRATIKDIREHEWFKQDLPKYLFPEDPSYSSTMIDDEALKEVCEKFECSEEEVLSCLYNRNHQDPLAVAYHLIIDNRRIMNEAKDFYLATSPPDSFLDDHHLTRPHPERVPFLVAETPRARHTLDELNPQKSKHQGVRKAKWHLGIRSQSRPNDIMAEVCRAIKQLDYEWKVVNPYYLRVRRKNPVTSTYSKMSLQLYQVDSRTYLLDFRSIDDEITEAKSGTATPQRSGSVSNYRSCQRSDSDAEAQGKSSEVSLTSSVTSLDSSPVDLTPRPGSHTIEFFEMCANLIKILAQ
# human Acetylcholinesterase (AChE), ACHE (gene 43), sequence (P22303 whole entry, looked up): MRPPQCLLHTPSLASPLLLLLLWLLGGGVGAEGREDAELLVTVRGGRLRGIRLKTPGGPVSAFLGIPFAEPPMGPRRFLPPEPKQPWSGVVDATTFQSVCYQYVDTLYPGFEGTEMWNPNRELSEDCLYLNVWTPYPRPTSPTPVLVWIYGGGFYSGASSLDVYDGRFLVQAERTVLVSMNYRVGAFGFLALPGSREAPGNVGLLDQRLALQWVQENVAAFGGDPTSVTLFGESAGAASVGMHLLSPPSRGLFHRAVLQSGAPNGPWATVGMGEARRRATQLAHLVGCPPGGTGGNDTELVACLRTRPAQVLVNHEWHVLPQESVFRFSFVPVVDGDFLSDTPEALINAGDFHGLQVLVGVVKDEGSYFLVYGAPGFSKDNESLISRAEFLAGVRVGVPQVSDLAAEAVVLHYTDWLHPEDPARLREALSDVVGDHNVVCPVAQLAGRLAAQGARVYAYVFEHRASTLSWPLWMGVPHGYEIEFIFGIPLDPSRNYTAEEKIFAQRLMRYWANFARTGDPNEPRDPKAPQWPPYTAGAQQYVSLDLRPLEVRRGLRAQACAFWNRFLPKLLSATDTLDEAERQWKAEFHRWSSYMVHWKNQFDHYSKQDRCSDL
# human Fibroblast Growth Factor Receptor 1 (FGFR1), FGFR1 (gene 2260), sequence (P11362 whole entry, looked up): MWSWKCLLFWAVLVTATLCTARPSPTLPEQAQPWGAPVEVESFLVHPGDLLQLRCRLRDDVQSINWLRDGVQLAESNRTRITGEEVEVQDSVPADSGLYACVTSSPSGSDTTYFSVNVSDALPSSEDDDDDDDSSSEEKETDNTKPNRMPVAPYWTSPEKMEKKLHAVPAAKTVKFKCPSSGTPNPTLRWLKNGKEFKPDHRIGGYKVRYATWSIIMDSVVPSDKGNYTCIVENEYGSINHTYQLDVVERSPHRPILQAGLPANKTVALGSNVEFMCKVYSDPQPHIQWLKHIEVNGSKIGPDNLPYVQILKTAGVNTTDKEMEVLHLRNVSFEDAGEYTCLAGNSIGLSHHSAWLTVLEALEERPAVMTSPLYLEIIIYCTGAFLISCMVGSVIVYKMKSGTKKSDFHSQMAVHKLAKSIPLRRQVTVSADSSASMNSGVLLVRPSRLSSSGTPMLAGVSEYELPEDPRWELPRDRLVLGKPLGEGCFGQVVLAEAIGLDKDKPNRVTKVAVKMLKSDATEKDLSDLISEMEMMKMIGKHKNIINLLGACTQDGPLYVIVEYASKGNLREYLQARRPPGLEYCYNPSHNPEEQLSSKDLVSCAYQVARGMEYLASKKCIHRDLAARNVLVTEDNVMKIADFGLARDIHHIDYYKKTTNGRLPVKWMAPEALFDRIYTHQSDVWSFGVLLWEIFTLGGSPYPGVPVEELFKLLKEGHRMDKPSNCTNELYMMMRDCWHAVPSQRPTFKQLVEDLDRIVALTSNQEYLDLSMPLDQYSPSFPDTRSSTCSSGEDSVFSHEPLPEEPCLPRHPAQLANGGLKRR
# rat Acetylcholinesterase (AChE), Ache (gene 83817), sequence (P37136 whole entry, looked up): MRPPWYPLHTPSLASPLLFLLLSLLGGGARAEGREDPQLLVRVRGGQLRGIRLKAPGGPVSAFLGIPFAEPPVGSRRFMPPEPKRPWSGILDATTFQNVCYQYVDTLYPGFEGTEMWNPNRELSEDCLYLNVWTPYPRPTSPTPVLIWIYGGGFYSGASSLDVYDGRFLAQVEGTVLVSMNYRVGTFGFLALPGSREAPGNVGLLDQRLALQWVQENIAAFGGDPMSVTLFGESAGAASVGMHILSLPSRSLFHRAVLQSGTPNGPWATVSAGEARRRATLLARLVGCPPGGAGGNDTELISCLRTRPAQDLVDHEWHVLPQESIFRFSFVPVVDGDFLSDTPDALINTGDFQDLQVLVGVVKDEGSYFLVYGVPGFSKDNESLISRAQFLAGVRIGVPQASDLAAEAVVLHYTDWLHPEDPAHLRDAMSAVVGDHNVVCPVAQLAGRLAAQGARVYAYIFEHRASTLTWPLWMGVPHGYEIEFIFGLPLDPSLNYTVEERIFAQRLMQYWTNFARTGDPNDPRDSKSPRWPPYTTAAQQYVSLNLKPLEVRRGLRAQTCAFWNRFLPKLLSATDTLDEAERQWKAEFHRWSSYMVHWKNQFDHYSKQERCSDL
# human MET Proto-Oncogene, Receptor Tyrosine Kinase (MET), MET (gene 4233), sequence (P08581 whole entry, looked up): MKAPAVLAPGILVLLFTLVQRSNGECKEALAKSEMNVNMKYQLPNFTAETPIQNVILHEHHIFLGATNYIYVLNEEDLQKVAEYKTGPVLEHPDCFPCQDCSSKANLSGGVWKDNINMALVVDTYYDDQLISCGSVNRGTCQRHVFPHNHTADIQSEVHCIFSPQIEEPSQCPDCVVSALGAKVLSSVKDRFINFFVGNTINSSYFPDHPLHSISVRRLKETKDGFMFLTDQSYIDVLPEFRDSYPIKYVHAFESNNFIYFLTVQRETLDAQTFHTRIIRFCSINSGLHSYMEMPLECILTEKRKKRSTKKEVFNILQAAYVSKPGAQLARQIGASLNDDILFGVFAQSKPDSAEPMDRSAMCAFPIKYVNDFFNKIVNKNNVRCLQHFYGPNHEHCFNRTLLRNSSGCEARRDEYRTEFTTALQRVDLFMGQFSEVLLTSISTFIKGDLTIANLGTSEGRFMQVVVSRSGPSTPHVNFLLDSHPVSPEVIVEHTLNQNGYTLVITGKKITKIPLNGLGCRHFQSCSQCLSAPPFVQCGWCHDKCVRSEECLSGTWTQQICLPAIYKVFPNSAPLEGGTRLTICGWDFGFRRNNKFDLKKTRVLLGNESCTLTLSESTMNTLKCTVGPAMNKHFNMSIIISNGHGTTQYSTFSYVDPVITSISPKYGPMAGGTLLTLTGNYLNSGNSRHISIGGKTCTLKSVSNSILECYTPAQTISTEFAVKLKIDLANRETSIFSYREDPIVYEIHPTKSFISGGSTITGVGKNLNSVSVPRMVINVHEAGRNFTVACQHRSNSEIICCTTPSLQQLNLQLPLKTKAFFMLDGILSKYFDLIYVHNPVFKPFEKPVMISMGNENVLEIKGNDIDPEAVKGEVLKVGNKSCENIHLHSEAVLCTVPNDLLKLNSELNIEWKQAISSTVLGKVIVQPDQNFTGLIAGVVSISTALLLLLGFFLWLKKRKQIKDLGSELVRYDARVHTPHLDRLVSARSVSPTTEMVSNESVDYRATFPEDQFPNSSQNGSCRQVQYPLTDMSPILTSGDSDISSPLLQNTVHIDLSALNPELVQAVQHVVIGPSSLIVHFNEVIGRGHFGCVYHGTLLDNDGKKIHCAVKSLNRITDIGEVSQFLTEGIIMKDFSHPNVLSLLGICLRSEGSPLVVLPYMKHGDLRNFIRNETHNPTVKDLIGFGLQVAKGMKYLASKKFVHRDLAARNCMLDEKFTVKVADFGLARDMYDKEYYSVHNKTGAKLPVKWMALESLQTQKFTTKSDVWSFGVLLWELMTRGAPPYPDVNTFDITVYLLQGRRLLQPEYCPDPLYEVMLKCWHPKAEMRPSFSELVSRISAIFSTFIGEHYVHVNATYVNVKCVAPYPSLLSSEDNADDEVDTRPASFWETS
# rat Oxytocin Receptor (OXT), Oxtr (gene 25342), sequence (P70536 whole entry, looked up): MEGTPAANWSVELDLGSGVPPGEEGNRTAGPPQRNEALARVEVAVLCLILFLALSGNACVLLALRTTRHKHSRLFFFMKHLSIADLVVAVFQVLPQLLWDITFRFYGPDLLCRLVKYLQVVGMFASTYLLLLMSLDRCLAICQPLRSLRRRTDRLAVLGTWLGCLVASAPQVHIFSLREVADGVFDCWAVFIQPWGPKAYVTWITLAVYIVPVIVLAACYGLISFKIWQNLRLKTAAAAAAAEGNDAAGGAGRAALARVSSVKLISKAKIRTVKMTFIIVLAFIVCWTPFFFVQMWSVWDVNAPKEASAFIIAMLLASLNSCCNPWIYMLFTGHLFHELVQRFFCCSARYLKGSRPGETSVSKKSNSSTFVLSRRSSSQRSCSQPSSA
# rat Monoamine Oxidase, MAO-B, Peripheral (MAOBP), Maob (gene 25750), sequence (P19643 whole entry, looked up): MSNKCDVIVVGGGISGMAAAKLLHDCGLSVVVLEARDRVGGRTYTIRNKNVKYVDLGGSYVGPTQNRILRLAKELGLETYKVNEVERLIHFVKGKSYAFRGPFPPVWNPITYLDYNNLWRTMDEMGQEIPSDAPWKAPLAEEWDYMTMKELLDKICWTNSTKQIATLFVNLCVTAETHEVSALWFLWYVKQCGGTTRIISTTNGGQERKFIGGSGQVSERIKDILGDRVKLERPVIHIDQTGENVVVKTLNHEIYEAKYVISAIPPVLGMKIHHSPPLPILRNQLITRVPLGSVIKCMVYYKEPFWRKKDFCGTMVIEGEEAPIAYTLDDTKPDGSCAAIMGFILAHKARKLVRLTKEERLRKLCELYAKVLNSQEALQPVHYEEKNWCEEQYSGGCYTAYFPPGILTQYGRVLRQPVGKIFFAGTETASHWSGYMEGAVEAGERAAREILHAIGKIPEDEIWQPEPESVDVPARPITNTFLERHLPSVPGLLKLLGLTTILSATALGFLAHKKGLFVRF
smiles,measurement,setting,value
Cn1c(=O)cc(Oc2ccc(F)cc2F)c2cnc(NCC(C)(C)O)nc21,AC50,[1],17.3 µM (active)
same,outcome,[2],inactive
same,outcome,[3],inactive
COc1cc(C(C)C)c2c(c1)S(=O)(=O)N(COc1cc(=O)n3cccc(OCCN4CCCCC4)c3n1)C2=O,AC50,[1],5.52 µM (active)
same,AC50,[4],6.25 µM (active)
same,outcome,[5],inactive
CCN(CC)C(=O)c1cc(S(=O)(=O)Cc2ccccc2)c(N2CCC(c3ccccc3)CC2)cc1N(CC)CCN(C)C,AC50,[6],34.9 µM (active)
same,outcome,[7],inactive
same,outcome,[8],inactive
same,outcome,[9],inactive
same,outcome,[10],inactive
same,AC50,[11],6.13 µM (active)
CCCCCCCC/C=C\CCCCCCCC(=O)OC[C@@H](O)[C@H]1OC[C@H](O)[C@H]1O,outcome,[6],inactive
same,outcome,[12],inactive
same,outcome,[8],inactive
same,outcome,[2],inactive
same,outcome,[13],inactive
COc1ccc2cc(S(=O)(=O)N[C@H](CC(=O)N[C@H](Cc3ccc(CN4[C@H](C)CCC[C@@H]4C)cc3)C(=O)N(C)C(C)C)c3ccc4c(c3)OCO4)ccc2c1,outcome,[1],inactive
same,AC50,[4],30.6 µM (active)
same,outcome,[13],inactive
same,outcome,[11],inactive
CCOC(=O)O[C@H](C)OC(=O)c1ccc2c(c1)cc(C(=O)NC1CCN(C(C)C)CC1)n2Cc1cc(-c2ccc(Cl)s2)on1,AC50,[1],5.36 µM (active)
same,AC50,[14],23.6 µM (active)
same,AC50,[15],5.06 µM (active)
O=C(O)c1cccc(Oc2ccccc2)c1,outcome,[6],inactive
same,outcome,[16],inactive
same,outcome,[8],inactive
same,outcome,[9],inactive
same,outcome,[17],inactive
CC[C@H]1CC[C@H](NCc2cc3c(cc2OC)[C@H]2C[C@H]2C(=O)N3C)[C@H](c2ccccc2)N1,AC50,[1],20.5 µM (active)
same,AC50,[4],15.7 µM (active)

# Reference: PubChem BioAssay (EPA / NIEHS)
